Potency data for 35 molecules are collected here from PubChem BioAssay (NCATS).

Inconclusive results are not listed. Where a call stands in place of a potency, no number is given. Active and inactive are the calls of the source. Calls come from the whole dose curve; as a rule, active = well fitted inhibition curve with a large enough effect; inconclusive = small, poorly fitted or top-dose-only effect; inactive = flat fitted curve, though single readings scatter. Peptide text beside a SMILES is read from it.
Potency is the fitted concentration of half-maximal effect.

In the first test the test system is TAB113. The experiment in a line: qHTS profiling for inhibitors of Plasmodium falciparum proliferation (AID 504749). Note: nearly all actives have a fitted effect of over 60% in size. Conditions: P. falciparum in erythrocytes, SYBR Green DNA, 72 h; series mostly up to 28.7 µM. In outline: (§1)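 Readout was DNA-dye fluorescence from lysed cultures, ex 485/em 535 nm. Parasitized red cells had grown 72 h with compound; data scaled between 0.29 uM artemisinin and DMSO wells and corrected using vehicle-only plates.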
A general note: In qHTS, concentration-response curves come from the screen itself.
Regarding `O=C(O)CN(CCN(CC(=O)O)CC(=O)O)CC(=O)O`, the Potency entry was “inactive”.

With `Cc1cn([C@H]2C[C@H](O)[C@@H](CO)O2)c(=O)[nH]c1=O`, the Potency result was “inactive”.

For `COC(F)(F)C(Cl)Cl`, the Potency result was “inactive”.

As for `CC(C)=O`, the Potency result was “inactive”.

For `CCN(CC)Cc1cc(Nc2ccnc3cc(Cl)ccc23)ccc1O`, the Potency is 0.0794 µM (active).

Consider `CCCCCCCCCCCCCCCC(=O)OCC(COC(=O)CCCCCCCCCCCCCCC)OC(=O)CCCCCCCCCCCCCCC`, for which the Potency entry was “inactive”.

Turning to `Cc1ccccc1`, the Potency entry was “inactive”.

Consider `Cc1cc(C(=O)NNCc2ccccc2)no1`, for which the Potency result was “inactive”.

Regarding `C[C@H]1C[C@H]2[C@@H]3CCC4=CC(=O)C=C[C@]4(C)[C@@]3(F)[C@@H](O)C[C@]2(C)[C@@]1(O)C(=O)CO`, the Potency entry is “inactive”.

Take `CC(NNC(=O)c1ccccc1)c1ccccc1` (stereo unspecified): the Potency entry was “inactive”.

`CCOC(C)=O`: the Potency result was “inactive”.

In the case of `O=S(=O)(O)c1ccc2c(N=Nc3ccc(S(=O)(=O)O)c4ccccc34)c(O)c(S(=O)(=O)O)cc2c1`, the Potency entry was “inactive”.

For the molecule `CCCC(=O)O[C@]1(C(=O)CCl)[C@H](C)C[C@@H]2[C@H]3CCC4=CC(=O)C=C[C@]4(C)[C@@]3(F)C(=O)C[C@@]21C`, the Potency was 2.51 µM (active).

As to `COC(=O)CCC(=O)CN`, the Potency entry is “inactive”.

Regarding `CC[N+](C)(C)Cc1ccccc1Br`, the Potency result was “inactive”.

On to `CC1=C(/C=C/C(C)=C/C=C/C(C)=C/C=C/C=C(C)/C=C/C=C(C)/C=C/C2=C(C)C(=O)CCC2(C)C)C(C)(C)CCC1=O`, for which the Potency result was “inactive”.

In the case of `C[C@@H]1CCC2[C@@H](C)[C@@H](O)O[C@@H]3O[C@@]4(C)CC[C@@H]1[C@@]23OO4` (stereo partly specified), the Potency was 0.0011 µM (active).

For the molecule `CC1(C)S[C@@H]2[C@H](NC(=O)[C@@H](NC(=O)N3CCNC3=O)c3ccccc3)C(=O)N2[C@H]1C(=O)O`, the Potency entry is “inactive”.

In the case of `CC(=O)N[C@@H](CC(=O)O)C(=O)N[C@@H](CCC(=O)O)C(=O)O` (Ac-Asp-Glu-OH), the Potency entry was “inactive”.

`C[C@]12O[C@H](C[C@]1(O)CO)n1c3ccccc3c3c4c(c5c6ccccc6n2c5c31)CNC4=O`: the Potency was 0.316 µM (active).

For `CCNC(=O)[C@@H]1CCCN1C(=O)[C@H](CCCN=C(N)N)NC(=O)[C@H](CC(C)C)NC(=O)[C@@H](Cc1c[nH]c2ccccc12)NC(=O)[C@H](Cc1ccc(O)cc1)NC(=O)[C@H](CO)NC(=O)[C@H](Cc1c[nH]c2ccccc12)NC(=O)[C@H](Cc1cnc[nH]1)NC(=O)[C@@H]1CCC(=O)N1`, the Potency is 8.91 µM (active).

On to `Cc1ccccc1OCC(O)CNCCOc1ccc(C(N)=O)cc1` (stereo unspecified), for which the Potency entry is “inactive”.

`CCCCCCOc1ccc(C(=N)N(CCCC)CCCC)c2ccccc12`: the Potency was 10 µM (active).

Regarding `Cc1c(C)c2c(c(C)c1O)CC[C@@](C)(CCC[C@@H](C)CCC[C@@H](C)CCCC(C)C)O2`, the Potency result is “inactive”.

With `CCCCCCC(O)C/C=C/CCCCCCCC(=O)O` (stereo unspecified), the Potency result was “inactive”.

For the molecule `Oc1cc(O)c2c(c1)OC(c1ccc(O)c(O)c1)C(O)C2` (stereo unspecified), the Potency entry is “inactive”.

On to `CCCC(=O)Nc1ncnc2c1ncn2C1OC2COP(=O)(O)OC2C1OC(=O)CCC` (stereo unspecified), for which the Potency entry is “inactive”.

In the case of `NC(=O)c1ncn(C2OC(CO)C(O)C2O)n1` (stereo unspecified), the Potency entry is “inactive”.

In the case of `Nc1ncnc2c1ncn2[C@@H]1O[C@H](COP(=O)(O)OP(=O)(O)OP(=O)(O)O)[C@@H](O)[C@H]1O`, the Potency entry was “inactive”.

Turning to `CC1=C(/C=C/C(C)=C/C=C/C(C)=C/CO)C(C)(C)CCC1`, the Potency was 11.2 µM (active).

For `CC(Cc1ccc(O)c(O)c1)C(C)Cc1ccc(O)c(O)c1` (stereo unspecified), the Potency entry is “inactive”.

As for `Clc1cc(Cl)c(OCC#CI)cc1Cl`, the Potency was 5.01 µM (active).

On to `CC[C@@]1(O)C(=O)OCc2c1cc1n(c2=O)Cc2cc3c([N+](=O)[O-])cccc3nc2-1`, for which the Potency is 5.62 µM (active).

The subject of the next test is TAB165. Described as above. The settings on record: P. falciparum in erythrocytes, SYBR Green DNA, 72 h; series mostly up to 28.7 µM. In outline:
as §1
Consider `O=C(O)CN(CCN(CC(=O)O)CC(=O)O)CC(=O)O`, for which the Potency result is “inactive”.

Turning to `Cc1cn([C@H]2C[C@H](O)[C@@H](CO)O2)c(=O)[nH]c1=O`, the Potency result was “inactive”.

Regarding `COC(F)(F)C(Cl)Cl`, the Potency result is “inactive”.

`CC(C)=O`: the Potency entry is “inactive”.

Turning to `CCN(CC)Cc1cc(Nc2ccnc3cc(Cl)ccc23)ccc1O`, the Potency was 0.0447 µM (active).

As for `CCCCCCCCCCCCCCCC(=O)OCC(COC(=O)CCCCCCCCCCCCCCC)OC(=O)CCCCCCCCCCCCCCC`, the Potency result is “inactive”.

For the molecule `Cc1ccccc1`, the Potency entry is “inactive”.

Turning to `Cc1cc(C(=O)NNCc2ccccc2)no1`, the Potency result was “inactive”.

`C[C@H]1C[C@H]2[C@@H]3CCC4=CC(=O)C=C[C@]4(C)[C@@]3(F)[C@@H](O)C[C@]2(C)[C@@]1(O)C(=O)CO`: the Potency entry is “inactive”.

On to `CC(NNC(=O)c1ccccc1)c1ccccc1` (stereo unspecified), for which the Potency entry was “inactive”.

Take `CCOC(C)=O`: the Potency entry was “inactive”.

On to `COC(=O)C1=C(C#N)NC(C)=C(C(=O)OC(C)C)C1c1cccc([N+](=O)[O-])c1` (stereo unspecified), for which the Potency is 10 µM (active).

As to `O=S(=O)(O)c1ccc2c(N=Nc3ccc(S(=O)(=O)O)c4ccccc34)c(O)c(S(=O)(=O)O)cc2c1`, the Potency result was “inactive”.

With `CCCC(=O)O[C@]1(C(=O)CCl)[C@H](C)C[C@@H]2[C@H]3CCC4=CC(=O)C=C[C@]4(C)[C@@]3(F)C(=O)C[C@@]21C`, the Potency was 2 µM (active).

On to `COC(=O)CCC(=O)CN`, for which the Potency result was “inactive”.

As for `CC[N+](C)(C)Cc1ccccc1Br`, the Potency result is “inactive”.

With `CC1=C(/C=C/C(C)=C/C=C/C(C)=C/C=C/C=C(C)/C=C/C=C(C)/C=C/C2=C(C)C(=O)CCC2(C)C)C(C)(C)CCC1=O`, the Potency entry is “inactive”.

`C[C@@H]1CCC2[C@@H](C)[C@@H](O)O[C@@H]3O[C@@]4(C)CC[C@@H]1[C@@]23OO4` (stereo partly specified): the Potency was 0.0009 µM (active).

`CC1(C)S[C@@H]2[C@H](NC(=O)[C@@H](NC(=O)N3CCNC3=O)c3ccccc3)C(=O)N2[C@H]1C(=O)O`: the Potency entry is “inactive”.

Take `CCOC(=O)C1=C(C)NC(C)=C(C(=O)OCC)C1c1ccccc1C=CC(=O)OC(C)(C)C`: the Potency was 11.2 µM (active).

With `CC(=O)N[C@@H](CC(=O)O)C(=O)N[C@@H](CCC(=O)O)C(=O)O` (Ac-Asp-Glu-OH), the Potency entry was “inactive”.

For `C[C@]12O[C@H](C[C@]1(O)CO)n1c3ccccc3c3c4c(c5c6ccccc6n2c5c31)CNC4=O`, the Potency was 0.251 µM (active).

On to `CCNC(=O)[C@@H]1CCCN1C(=O)[C@H](CCCN=C(N)N)NC(=O)[C@H](CC(C)C)NC(=O)[C@@H](Cc1c[nH]c2ccccc12)NC(=O)[C@H](Cc1ccc(O)cc1)NC(=O)[C@H](CO)NC(=O)[C@H](Cc1c[nH]c2ccccc12)NC(=O)[C@H](Cc1cnc[nH]1)NC(=O)[C@@H]1CCC(=O)N1`, for which the Potency is 3.16 µM (active).

As for `Cc1ccccc1OCC(O)CNCCOc1ccc(C(N)=O)cc1` (stereo unspecified), the Potency entry is “inactive”.

As to `CCCCCCOc1ccc(C(=N)N(CCCC)CCCC)c2ccccc12`, the Potency was 12.6 µM (active).

With `Cc1c(C)c2c(c(C)c1O)CC[C@@](C)(CCC[C@@H](C)CCC[C@@H](C)CCCC(C)C)O2`, the Potency result was “inactive”.

With `CCCCCCC(O)C/C=C/CCCCCCCC(=O)O` (stereo unspecified), the Potency entry is “inactive”.

With `Oc1cc(O)c2c(c1)OC(c1ccc(O)c(O)c1)C(O)C2` (stereo unspecified), the Potency entry is “inactive”.

Consider `CCCC(=O)Nc1ncnc2c1ncn2C1OC2COP(=O)(O)OC2C1OC(=O)CCC` (stereo unspecified), for which the Potency entry was “inactive”.

As to `NC(=O)c1ncn(C2OC(CO)C(O)C2O)n1` (stereo unspecified), the Potency result is “inactive”.

For the molecule `Nc1ncnc2c1ncn2[C@@H]1O[C@H](COP(=O)(O)OP(=O)(O)OP(=O)(O)O)[C@@H](O)[C@H]1O`, the Potency entry is “inactive”.

On to `Clc1cc(Cl)c(OCC#CI)cc1Cl`, for which the Potency was 11.2 µM (active).

As to `CC[C@@]1(O)C(=O)OCc2c1cc1n(c2=O)Cc2cc3c([N+](=O)[O-])cccc3nc2-1`, the Potency was 3.98 µM (active).
